Measured values published in PubChem BioAssay (Tox21).
Unmarked numbers belong to inactive results. Results filed as inconclusive are left out. Calls of active or inactive are those of the source. Calls follow the shape of the full dose curve.

Target: Acetylcholinesterase (Homo sapiens) (UniProt P22303)
Experiment: Acetylcholinesterase (AChE) small molecule antagonists: colormetric cell-based qHTS assay (AID 1347395); also: nearly all actives have a fitted effect of over 30% in size
Conditions: SH-SY5Y cells AChE activity, colorimetric (Ellman); series mostly up to 115 µM; activity, negative = inhibition: at the top concentration
In short: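 Neuroblastoma line SH-SY5Y supplied the enzyme; cells were preincubated with compound for 30 min at 37 C and 5% CO2. Acetylthiocholine with DTNB was then added for 90 min at 37 C, and thiocholine was measured by colour.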
% is scaled to controls: 0 for no effect and ±100 for the full control effect.

Chain of Acetylcholinesterase (Homo sapiens) (P22303 whole entry, looked up): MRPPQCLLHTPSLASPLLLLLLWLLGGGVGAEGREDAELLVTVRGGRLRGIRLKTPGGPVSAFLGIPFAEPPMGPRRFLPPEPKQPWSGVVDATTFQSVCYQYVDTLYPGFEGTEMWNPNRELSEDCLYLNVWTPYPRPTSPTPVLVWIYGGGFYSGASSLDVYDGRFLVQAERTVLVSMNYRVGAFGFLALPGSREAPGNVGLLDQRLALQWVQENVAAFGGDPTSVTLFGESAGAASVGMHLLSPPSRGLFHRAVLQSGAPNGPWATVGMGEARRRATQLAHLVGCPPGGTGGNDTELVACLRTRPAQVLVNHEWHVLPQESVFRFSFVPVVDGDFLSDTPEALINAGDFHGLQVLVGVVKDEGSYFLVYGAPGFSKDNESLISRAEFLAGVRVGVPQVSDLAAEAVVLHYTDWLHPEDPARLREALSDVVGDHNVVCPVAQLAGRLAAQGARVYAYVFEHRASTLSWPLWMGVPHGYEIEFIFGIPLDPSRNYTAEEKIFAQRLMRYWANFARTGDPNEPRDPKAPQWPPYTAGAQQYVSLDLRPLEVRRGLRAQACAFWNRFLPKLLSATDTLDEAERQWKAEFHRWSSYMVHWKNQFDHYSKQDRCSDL

Row | Compound | Potency | activity, negative = inhibition
1 | CC1CC(OC(=O)c2ccccc2O)CC(C)(C)C1 (stereo not given) | inactive | 
2 | Cc1ccc2ncccc2c1 | inactive | 
3 | COC(=O)Nc1nc2ccc(Sc3ccccc3)cc2[nH]1 | inactive | 
4 | O=C1[C@H](CC[C@H](O)c2ccc(F)cc2)[C@@H](c2ccc(O)cc2)N1c1ccc(F)cc1 |  | -11% [at 52.9 µM]
5 | CC(C)(C)C(=O)C(Oc1ccc(Cl)cc1)n1ccnc1 (stereo not given) |  | 1.2% [at 52.9 µM]
6 | CC(C)(O)C(=O)c1ccc(OCCO)cc1 |  | 1.86%
7 | ClC1=C(Cl)C1(Cl)Cl |  | -1.23%
8 | O=[N+]([O-])c1ccc(Oc2ccc([N+](=O)[O-])cc2)cc1 |  | -5.3%
9 | c1ccc2[nH]ccc2c1 | inactive | 
10 | COC(=O)c1ccc(C)cc1 | inactive | 
11 | CCCCCC[C@@H](O)C/C=C\CCCCCCCC(=O)OC |  | -2.39%
12 | C[Si](C)(CCCN)O[Si](C)(C)CCCN |  | -1.11%
13 | O=C(O)c1cc2ccccc2cc1O | inactive | 
14 | CN(C)CCCN | inactive | 
15 | CC(=O)CC(C)(C)C1CCCCC1 |  | 3.94%
16 | NS(=O)(=O)c1ccc(Cl)c(S(N)(=O)=O)c1 |  | 1.42% [at 52.9 µM]
17 | Nc1ccc(O)cc1 | inactive | 
18 | CCc1ccc(O)cc1 | inactive | 
19 | Nc1ccc(O)c(C(=O)O)c1 | inactive | 
20 | C/C=C/C=C/CO |  | 1.57%

Row | Compound | Potency | activity, negative = inhibition
21 | O=[Se](O)O | inactive | 
22 | Cc1cc(O)c(Cl)c(C)c1Cl |  | 0.825%
23 | OC(CCCN1CCCCC1)(c1ccccc1)c1ccccc1 |  | -0.0435% [at 52.9 µM]
24 | CCN(CC)CCSC(=O)C(c1ccccc1)c1ccccc1 |  | -1.43% [at 52.9 µM]
25 | Cc1ccc(N)c(S(=O)(=O)O)c1 | inactive | 
26 | OCC1CC=CCC1 (stereo not given) |  | 6.63%
27 | C/C(=C1\CCOC(=O)S1)N(C=O)Cc1cnc(C)nc1N |  | 2.29% [at 52.9 µM]
28 | Cc1c(Cn2ccnc2)c2ccccc2n1CCC(=O)O |  | -0.589% [at 52.9 µM]
29 | c1cc(N(CC2CO2)CC2CO2)ccc1Cc1ccc(N(CC2CO2)CC2CO2)cc1 (stereo not given) |  | -2.94%
30 | c1ccc(Oc2ccccc2)cc1 | inactive | 
31 | Nc1ncn([C@H]2C[C@H](O)[C@@H](CO)O2)c(=O)n1 |  | 1.91% [at 52.9 µM]
32 | CCCCCCC=O | inactive | 
33 | Cc1nc2ccc(Cl)cc2[nH]1 |  | -1.54%
34 | C[C@]12CCC(=O)C=C1[C@@H]1C[C@@H]1[C@H]1[C@@H]3[C@@H]4C[C@@H]4[C@@]4(CCC(=O)O4)[C@@]3(C)CC[C@@H]12 |  | 0.589% [at 52.9 µM]
35 | Cc1cn([C@H]2C[C@H](F)[C@@H](CO)O2)c(=O)[nH]c1=O |  | -3.76% [at 52.9 µM]
36 | O=C1CCCCCN1 | inactive | 
37 | c1ccc(COCc2ccccc2)cc1 |  | 0.554%
38 | O=S(O)O |  | 0.406% [at 23.6 µM]
39 | CC(=O)Nc1ccc(OC(=O)c2ccccc2OC(C)=O)cc1 |  | 0.341% [at 52.9 µM]
40 | C=CC(C)(CCC=C(C)C)OC(=O)c1ccccc1 (stereo not given) |  | -0.0658%

Target: Acetylcholinesterase (Homo sapiens) (UniProt P22303)
Experiment: Acetylcholinesterase (AChE) small molecule antagonists: enzyme-based qHTS assay (AID 1347397); also: nearly all actives have a fitted effect of over 55% in size
Conditions: Potency: AChE enzyme activity inhibition; outcome: AChE enzyme activity inhibition; series mostly up to 115 µM; activity change, negative = inhibition: at the top concentration
In short: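 rhAChE 50 mU/mL (dispensed) + cpd or DMSO, 30 min RT; add DTNB/acetylthiocholine cocktail, 10 min RT; colorimetric thiocholine readout. qHTS, 1536-well format.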

Row | Compound | Potency | activity change, negative = inhibition
41 | CC1CC(OC(=O)c2ccccc2O)CC(C)(C)C1 (stereo not given) | inactive | 
42 | Cc1ccc2ncccc2c1 | inactive | 
43 | COC(=O)Nc1nc2ccc(Sc3ccccc3)cc2[nH]1 | inactive | 
44 | O=C1[C@H](CC[C@H](O)c2ccc(F)cc2)[C@@H](c2ccc(O)cc2)N1c1ccc(F)cc1 |  | -4.13% [at 53 µM]
45 | CC(C)(C)C(=O)C(Oc1ccc(Cl)cc1)n1ccnc1 (stereo not given) |  | 1.47% [at 53 µM]
46 | CC(C)(O)C(=O)c1ccc(OCCO)cc1 |  | -0.395%
47 | ClC1=C(Cl)C1(Cl)Cl |  | 1.9%
48 | O=[N+]([O-])c1ccc(Oc2ccc([N+](=O)[O-])cc2)cc1 |  | 0.811%
49 | c1ccc2[nH]ccc2c1 | inactive | 
50 | COC(=O)c1ccc(C)cc1 | inactive | 
51 | CCCCCC[C@@H](O)C/C=C\CCCCCCCC(=O)OC |  | -1.77%
52 | C[Si](C)(CCCN)O[Si](C)(C)CCCN |  | 0.206%
53 | O=C(O)c1cc2ccccc2cc1O | inactive | 
54 | CN(C)CCCN | inactive | 
55 | CC(=O)CC(C)(C)C1CCCCC1 |  | -1.1%
56 | NS(=O)(=O)c1ccc(Cl)c(S(N)(=O)=O)c1 |  | 0.284% [at 53 µM]
57 | Nc1ccc(O)cc1 | inactive | 
58 | CCc1ccc(O)cc1 | inactive | 
59 | Nc1ccc(O)c(C(=O)O)c1 | inactive | 
60 | C/C=C/C=C/CO |  | -0.624%

Row | Compound | Potency | activity change, negative = inhibition
61 | O=[Se](O)O | inactive | 
62 | Cc1cc(O)c(Cl)c(C)c1Cl |  | -0.526%
63 | OC(CCCN1CCCCC1)(c1ccccc1)c1ccccc1 |  | 0.727% [at 53 µM]
64 | CCN(CC)CCSC(=O)C(c1ccccc1)c1ccccc1 |  | -0.268% [at 53 µM]
65 | Cc1ccc(N)c(S(=O)(=O)O)c1 | inactive | 
66 | OCC1CC=CCC1 (stereo not given) |  | 3.51%
67 | C/C(=C1\CCOC(=O)S1)N(C=O)Cc1cnc(C)nc1N |  | 0.74% [at 53 µM]
68 | Cc1c(Cn2ccnc2)c2ccccc2n1CCC(=O)O |  | 0.948% [at 53 µM]
69 | c1cc(N(CC2CO2)CC2CO2)ccc1Cc1ccc(N(CC2CO2)CC2CO2)cc1 (stereo not given) |  | 0.129%
70 | c1ccc(Oc2ccccc2)cc1 | inactive | 
71 | Nc1ncn([C@H]2C[C@H](O)[C@@H](CO)O2)c(=O)n1 |  | -0.554% [at 53 µM]
72 | CCCCCCC=O | inactive | 
73 | Cc1nc2ccc(Cl)cc2[nH]1 |  | 0.049%
74 | C[C@]12CCC(=O)C=C1[C@@H]1C[C@@H]1[C@H]1[C@@H]3[C@@H]4C[C@@H]4[C@@]4(CCC(=O)O4)[C@@]3(C)CC[C@@H]12 |  | 0.135% [at 53 µM]
75 | Cc1cn([C@H]2C[C@H](F)[C@@H](CO)O2)c(=O)[nH]c1=O |  | 0% [at 53 µM]
76 | O=C1CCCCCN1 | inactive | 
77 | c1ccc(COCc2ccccc2)cc1 |  | -0.419%
78 | O=S(O)O |  | -0.777% [at 23.6 µM]
79 | CC(=O)Nc1ccc(OC(=O)c2ccccc2OC(C)=O)cc1 |  | 0.859% [at 53 µM]
80 | C=CC(C)(CCC=C(C)C)OC(=O)c1ccccc1 (stereo not given) |  | -0.827%
